# Laboratory results published in PubChem BioAssay AID624412 (The Scripps Research Institute Molecular Screening Center, 2012).
# The whole screen tested about 1,400 compounds, of which about 1,300 (93%) were called active. Cut-off read from the data, not from the text of the source: active = inhibition above about 7%; inactive = the rest. The set was probably picked from earlier hits. The list is a sample of the results.
# System: methionyl-tRNA synthetase (Trypanosoma brucei brucei)
# Test: inhibition of trypanosome methionyl-tRNA synthetase – biochemical, luminescence, confirmation (AID 624412)
# Details: T. brucei MetRS enzyme, luminescence (ATP depletion); at 11.9 µM; active compounds read high
row,Structure (SMILES),inhibition
1,O=C(CSc1nc2ccccc2[nH]1)N/N=C/C=C\c1ccccc1[N+](=O)[O-],21.7% (active)
2,Cc1ccccc1OCC(=O)NNC(=O)c1ccc(-n2cncn2)c([N+](=O)[O-])c1,24.7% (active)
3,OC(c1cc(Cl)cc(Cl)c1)c1ncc(-c2ccccc2C(F)(F)F)[nH]1 (stereo not drawn),91.3% (active)
4,O=C(NNC(=O)c1ccc(-n2cncn2)c([N+](=O)[O-])c1)c1ccccc1,50.4% (active)
5,O=S(=O)(c1ccc(Br)cc1)N1CCC(c2nc3ccccc3[nH]2)CC1,20.5% (active)
6,OCCNc1nc2ccccc2n1-c1ncnc2sc3c(c12)CCC3,29.7% (active)
7,CCCCN1C[C@H](c2ccc(Br)cc2)[C@@H](CC(=O)Nc2ccc(Br)cc2)C1=O,62.2% (active)
8,Cc1c(CN2CCC(CO)(CCOc3ccccc3)CC2)[nH]c2ccc(Cl)cc12,19% (active)
9,O=C(CSCC(=O)Nc1cccc([N+](=O)[O-])c1)Nc1ccccc1,17% (active)
10,CCCCN(C)Cc1c(C)[nH]c2ccc(Cl)cc2c1=O,67.1% (active)
11,O=[N+]([O-])c1ccc(N2CCN(c3ccc(O)cc3)CC2)c(Cl)c1,10.9% (active)
12,CC(=N\NC(=O)c1cc(Br)ccc1O)/C(=N/O)C(=O)Nc1ccccc1,18.2% (active)
13,COc1ccc(OCC(O)CNC(=O)Nc2ccc(Cl)cc2)cc1 (stereo not drawn),78% (active)
14,CN(C(=O)CSc1nnc(Nc2ccccc2)s1)C1CCS(=O)(=O)C1 (stereo not drawn),12.5% (active)
15,CSc1nsc(NC(=O)Nc2ccccc2)n1,39.8% (active)
16,Cc1ccc(S(=O)(=O)c2c[nH]c3ccc(C)cc3c2=O)cc1,45.7% (active)
17,O=C1CCCN1CCCNc1ncnc2c1[nH]c1ccccc12,55.3% (active)
18,Clc1ccc(-c2cc(C3CCNCC3)[nH]n2)c(Cl)c1,52.6% (active)
19,CCCCCCCC[n+]1cccc(C(=O)N2c3c(nc(N)[nH]c3=O)NC(C)C2C)c1 (stereo not drawn),29.2% (active)
20,COc1ccc(-c2[nH]ncc2/C=N/NC(=O)c2cc(Br)ccc2O)c(OC)c1,12.1% (active)
21,O=C(Cn1c(NCCO)nc2ccccc21)c1ccc(Cl)cc1Cl,5.98% (active)
22,O=C(Nc1ccc(Cl)cc1)N1CCc2[nH]c3ccccc3c2C1,20.4% (active)
23,O=C(Cc1ccc(S(=O)(=O)N2CCOCC2)s1)Nc1ccc(Br)c(C(F)(F)F)c1,33.2% (active)

row,Structure (SMILES),inhibition
1,O=C(Nc1cccc([N+](=O)[O-])c1)N1CCc2ccccc2C1,25.6% (active)
2,Cc1cc(C)cc(NC(=O)N(C)Cc2ccccc2)c1,3.08% (inactive)
3,Oc1[nH]c2ccc(Br)cc2c1N=Nc1nn[nH]n1,14.6% (active)
4,O=C(O)c1ccc(NS(=O)(=O)c2ccc3c(c2)C(=O)c2cc(S(=O)(=O)Nc4ccc(C(=O)O)cc4)ccc2-3)cc1,13.4% (active)
5,CC(C)(C)c1ccc(/C=C2\SC(=O)N=C2N)cc1,50.9% (active)
6,O=C(/C(=N\O)n1cncn1)c1ccc(Br)cc1Br,18.3% (active)
7,O=C(NCc1cccc(CNC(=O)Nc2cccc(O)c2)c1)Nc1cccc(O)c1,17.5% (active)
8,O=C(NCC(O)c1nc2ccccc2[nH]1)c1ccc(Br)cc1 (stereo not drawn),31.1% (active)
9,COc1ccc(NC(=O)C(NC(C)=O)C(=O)NCc2ccccc2Cl)cc1 (stereo not drawn),17.9% (active)
10,Cc1ccc(NC(=O)C(C)c2cccc(C(=O)c3ccccc3)c2)cc1 (stereo not drawn),85.5% (active)
11,O=C(NNc1cc(Cl)cc(Cl)c1)c1c(F)cccc1Cl,66.4% (active)
12,Cc1ccc(O)c(CNc2nc3ccccc3[nH]2)c1,85.4% (active)
13,Fc1ccc(NC(=S)N2CCc3[nH]c4ccccc4c3C2)cc1,35.4% (active)
14,CCO[C@@H]1OC(C(=O)NCc2nc3ccccc3[nH]2)=C[C@H](C2CCCCC2)[C@H]1CCCO,48.9% (active)
15,Cn1c(CCCOc2ccc(Cl)cc2Cl)n[nH]c1=S,12.2% (active)
16,CC(=O)c1ccc(NC(=O)c2ccc(-n3cncn3)c([N+](=O)[O-])c2)cc1,72% (active)
17,CCCCCn1nnnc1-c1nc2cc3ccccc3cc2[nH]c1=O,42.4% (active)
18,COc1ccccc1-n1c(SCC(=O)Nc2ccc(Cl)cc2)nc(O)c(Cc2ccccc2)c1=O,77.2% (active)
19,c1ccc2cc3[nH]c(CN4CCCCC4)nc3cc2c1,18.2% (active)
20,NC1=NC(=O)S/C1=C\c1ccc(O)cc1,40.1% (active)
21,CCN1CCCC1CNc1ncnc2c1[nH]c1ccc(F)cc12 (stereo not drawn),53.7% (active)
22,COC(=O)CN1C(=S)N(c2ccccc2)C(=O)C1CC(=O)Nc1ccc(Cl)cc1 (stereo not drawn),27.5% (active)
23,CCN(CC)C(=O)C(=O)c1cn(CC(=O)NCc2ccc3c(c2)OCO3)c2ccccc12,79.4% (active)

row,Structure (SMILES),inhibition
1,c1ccc(CN=C2Nc3ccccc3CS2)nc1,22% (active)
2,O=C(O)CCn1c(O)c(C=C2N=c3ccccc3=N2)sc1=S,42.3% (active)
3,CN(C(=O)CSc1nnc(-c2c[nH]c3ccccc23)o1)C1CCS(=O)(=O)C1 (stereo not drawn),21.9% (active)
4,O=C(Nc1ccc(S(=O)(=O)Nc2ncccn2)cc1)c1cncc(Br)c1,2.54% (inactive)
5,S=c1[nH]nc(CSCc2ccc(Cl)cc2Cl)n1-c1ccccc1,13.2% (active)
6,COc1ccc(CCn2ccc(O)c(Cc3ccc(Cl)cc3Cl)c2=O)cc1OC,11.8% (active)
7,O=C(Nc1ccccc1)Nc1nnc(COc2ccccc2F)s1,30.4% (active)
8,Cc1ccc(S(=O)(=O)c2c[nH]c3ccc(Cl)cc3c2=O)cc1,85.2% (active)
9,CC(C)OCCCNc1ncnc2c1[nH]c1ccc(F)cc12,95.6% (active)
10,NS(=O)(=O)c1ccc(CCNC(=O)Nc2ccc(Cl)cc2)cc1,37.4% (active)
11,Cc1ccc(CNC(=O)CSc2nnc3c(n2)[nH]c2ccc(F)cc23)cc1,78% (active)
12,Clc1ccccc1SCc1nc2ccccc2[nH]1,10.1% (active)
13,Cc1ccc(S(=O)(=O)N(C)C)cc1NC(=O)c1ccc(-n2cncn2)c([N+](=O)[O-])c1,69.4% (active)
14,Cc1ccc(N2C(=O)CC(NCc3ccc4c(c3)OCO4)C2=O)cc1Cl (stereo not drawn),98.5% (active)
15,O=S(=O)(NCc1ccc(Cl)cc1Cl)c1cccs1,33.5% (active)
16,O=C(CC(=O)Nc1ccc(Cl)c(Cl)c1)N/N=C/c1ccc(O)cc1,17.2% (active)
17,COC(=O)/C(=C\Nc1ccccc1)NC(=O)c1ccc(Cl)cc1Cl,78% (active)
18,c1ccc2cc3c(NCCN4CCOCC4)ccnc3cc2c1,50.4% (active)
19,O=C(OCc1nc2ccccc2[nH]1)C1CCCCC1,27.3% (active)
20,O=C(Cn1c2[n+](c3ccc(C(F)(F)F)cc31)CCCCC2)Nc1c(F)cccc1F,29.8% (active)
21,O=C(NCCN1CCOCC1)c1ccccc1N1C(=O)[C@@H]2Cc3c([nH]c4ccccc34)C(c3cccc(Cl)c3)N2C1=O (stereo partly drawn),18.1% (active)
22,Cc1ccc(-c2cnc(C(O)c3cc(Cl)cc(Cl)c3)[nH]2)cc1 (stereo not drawn),63.9% (active)
